# According to PubChem BioAssay (Tox21):
# Calls of active or inactive are those of the source. Calls follow the shape of the dose curve; as a rule, active = well fitted curve in the direction sought with a large enough effect in the repeat runs; inconclusive = weak or mixed curves; inactive = flat fitted curve, though single readings scatter.
# Assay: qHTS assay to test for compound auto fluorescence at 460 nm (blue) in HEK293 cell free culture (AID 720681)
# Conditions: cell-free medium, autofluorescence 405/460 nm (blue); series mostly up to 91.3 µM
# Excerpt: U.S. Tox21 Program National Center for Advancing Translational Sciences [NCATS] NIH Chemical Genomics Center [NCGC] U.S. Environmental Protection Agency [EPA] National Institutes of Environmental Health Sciences [NIEHS] National Toxicology Program [NTP] U.S. Food and Drug Administration [FDA] Tox21 Assay Overview: Compound auto fluorescence often interferes with screening of the compound library against various biological targets and signaling pathways. Some of these compounds may have fluorophoric properties. Such properties may interfere with the assay outputs resulting in false positives and/or negatives. To decrease such complications and ensure the compound activities are relevant in terms of biological response, the Tox21 10K compound library was screened for auto fluorescence. From the fluorophores used as reporter signals in our screening assays, the auto fluorescence equivalencies of compounds against three fluorophores have been evaluated: Triamterene, Fluorescein and Rose Bengal sodium for blue, green and red fluorescence, respectively. The fluorescence intensities were measured using Excitation/Emission wavelengths at 405/460nm, 485/535nm and 540/590nm for blue, green and red labels, respectively. This assay includes the blue fluorescence data.
# Tox21 Assay Protocol Summary: 5 uL of culture medium (DMEM containing 10% FBS) per well was dispensed into black wall/clear bottom 1536-well plates using a Multidrop Combi Dispenser (ThermoFisher Scientific, Waltham, MA). After 23 nL compound or DMSO vehicle was transferred into assay plate by a pintool work station (Kalypsys, San Diego, CA), fluorescence intensities in the assay plates were measured by an Envision (PerkinElmer, Shelton, CT) plate reader using three labels for measuring blue, green and red fluorescence at […] 460, 535 and 590nm respectively.
# % is scaled to controls: 0 for no effect and ±100 for the full control effect.
Structure (SMILES),outcome,"fluorescence, % of fluorescent control"
Cc1ccc(S(=O)(=O)NC(=O)NC2CCCCCCC2)cc1,inactive,–
CN=C(NC#N)NCCSCc1csc(N=C(N)N)n1,inactive,–
COc1ccc(NS(=O)(=O)c2ccc(N)cc2)nn1,–,0.201% [at 18.6 µM] (inactive)
Nc1ccc(S(=O)(=O)NC(=O)c2ccccc2)cc1,–,-0.0169% [at 18.6 µM] (inactive)
Cn1c(=O)c2c(ncn2CC2OCCO2)n(C)c1=O,inactive,–
CC(=O)OC(C(=O)c1ccccc1)c1ccccc1 (stereo not given),inactive,–
CN(C)CCCNCCC#N,inactive,–
CCCOCCOCCOCCO,inactive,–
CC(C)c1ccccc1O,inactive,–
CCCCC(CC)COC(=O)c1ccccc1 (stereo not given),inactive,–
N#CCCOCCOCCC#N,inactive,–
CCC1COC(=O)O1 (stereo not given),inactive,–
CC(=O)Nc1ncc([N+](=O)[O-])s1,inactive,–
C=CCCCCCCCCCCC,–,-0.158% [at 3.72 µM] (inactive)
CO[Si](CCCS)(OC)OC,inactive,–
C[C@@H]1C[C@H]2[C@@H]3C[C@H](F)C4=CC(=O)C=C[C@]4(C)[C@@]3(F)[C@@H](O)C[C@]2(C)[C@@]1(O)C(=O)CO,–,-0.0209% [at 18.6 µM] (inactive)
CCCC(C)CC (stereo not given),inactive,–
CCOC(=O)CC#N,inactive,–
CCCCOC(=O)[C@@H](C)Oc1ccc(Oc2ccc(C(F)(F)F)cn2)cc1,inactive,–
CCCCC/C=C/CC(=O)OC,inactive,–

Structure (SMILES),outcome,"fluorescence, % of fluorescent control"
CCCCCCCCCCCCCC(=O)OC,inactive,–
CCOC(=O)CCc1ccccc1,inactive,–
CCOC(=O)CCCCCCCCC(=O)OCC,inactive,–
NC(=O)NNC(N)=O,inactive,–
CCC(C)N (stereo not given),inactive,–
CCCOC(=O)CCCCC(=O)OCCC,inactive,–
CCN(CCO)c1cccc(C)c1,inactive,–
CC(=O)N(CC(O)CO)c1c(I)c(C(=O)NCC(O)CO)c(I)c(C(=O)NCC(O)CO)c1I (stereo not given),inactive,–
C=C(C)C(=O)OC,inactive,–
CCCO,inactive,–
CCOC(=O)C(C)(C)C,inactive,–
CC(C)CCCC(C)CC=O (stereo not given),inactive,–
SCCSCCS,inactive,–
CCNC(=O)NCCCOc1cccc(CN2CCCCC2)c1,inactive,–
CC(=O)Nc1ccc(C)cc1,inactive,–
O=C(CN1CCN(Cc2ccc3c(c2)OCO3)CC1)N1c2ccccc2Sc2ccccc21,inactive,–
C=CCOC(=O)c1ccc(C(=O)OCC=C)c(C(=O)OCC=C)c1,inactive,–
O=C1OC(=O)c2ccccc21,inactive,–
O=C(O)/C=C/c1ccccc1,inactive,–
CCCCCCCC/C=C\CCCCCCCC(=O)OC[C@@H](O)[C@H]1OC[C@H](O)[C@H]1O,inactive,–
